Reference: the antibiotic and cytotoxicity screens of Wong et al. (2023)
About 500 (1.3%) of roughly 39,000 compounds were called active. Only a selection was taken, and actives are over-represented in it overall.

System: S. aureus RN4220
Assay: growth inhibition call (relative growth <= 0.2)
Conditions: 50 µM

| SMILES | growth inhibition call |
| --- | --- |
| C[C@@H]1CN([C@H](C)CO)C(=O)c2cc(NC(=O)Nc3cccc4ccccc34)ccc2O[C@@H]1CN(C)C(=O)NC1CCCCC1 | inactive |
| C[C@@H]1CN([C@H](C)CO)C(=O)Cc2cc(NC(=O)Cn3cnnn3)ccc2O[C@@H]1CN(C)S(=O)(=O)c1ccccc1 | inactive |
| COc1cc(C=Cc2ccc(O)cc2)cc(OC)c1 | active |
| C[C@H](CO)N1C[C@H](C)[C@@H](CN(C)C(=O)Nc2ccc(C(F)(F)F)cc2)Oc2ccc(NC(=O)CCC(F)(F)F)cc2C1=O | active |
| Cn1cnc(S(=O)(=O)N[C@H]2C=C[C@@H](CC(=O)NCC3CC3)O[C@H]2CO)c1 | inactive |
| CCN1CCN(C(=O)N[C@@H](C(=O)N[C@@H]2C(=O)N3[C@@H]2SC(C)(C)[C@@H]3C(=O)O)c2ccccc2)C(=O)C1=O | active |
| CNC(=O)Cn1cc(Br)cn1 | inactive |
| C[C@@H]1CN([C@H](C)CO)C(=O)c2cc(NC(=O)Nc3cccc4ccccc34)ccc2O[C@@H](C)CCCCO[C@H]1CN(C)S(=O)(=O)c1ccc(F)cc1 | inactive |
| COc1ccc(NC(=O)N(C)C[C@H]2Oc3c(NC(=O)c4ccc(-c5nccs5)cc4)cccc3C(=O)N([C@@H](C)CO)C[C@H]2C)cc1 | inactive |
| Cn1cnc(CCNC(=O)C[C@H]2CC[C@H]3[C@@H](COC[C@@H](O)CN3C(=O)Nc3ccc(Cl)cc3)O2)c1 | inactive |
| C[C@H](CO)N1C[C@H](C)[C@H](CN(C)Cc2ccc(Oc3ccccc3)cc2)Oc2ccc(NS(=O)(=O)c3ccc(F)cc3)cc2CC1=O | inactive |
| C[C@H]1CN([C@@H](C)CO)C(=O)c2cc(NC(=O)Nc3cccc4ccccc34)ccc2O[C@H]1CN(C)C(=O)Nc1ccccc1 | inactive |
| Cc1ccc2sc(N(CCCN(C)C)C(=O)c3ccc(S(=O)(=O)N(C)Cc4ccccc4)cc3)nc2c1C | inactive |
| O=C(O)CCC(=O)N1CC(=O)Nc2ccccc21 | inactive |
| C[C@@H](O[C@H]1OCCN(Cc2n[nH]nc2CN(C)C)[C@H]1c1ccc(F)cc1)c1cc(C(F)(F)F)cc(C(F)(F)F)c1 | active |
| CC(=O)C1C(=O)C=C(C)OC1=O (centres undefined) | inactive |
| C[C@H]1CCCCO[C@H](CN(C)S(=O)(=O)c2ccc(F)cc2)[C@@H](C)CN([C@@H](C)CO)C(=O)c2cc(NC(=O)Nc3cccc4ccccc34)ccc2O1 | inactive |
| O=C(C[C@H]1CC[C@@H]2[C@H](COC[C@@H](O)CN2C(=O)Nc2ccc(Cl)cc2)O1)NC1Cc2ccccc2C1 | inactive |
| Cc1noc(C)c1NC(=O)N(C)C[C@@H]1OCCCC[C@@H](C)Oc2ccc(NC(=O)CCC(F)(F)F)cc2C(=O)N([C@H](C)CO)C[C@@H]1C | inactive |
| O=C(C[C@@H]1CC[C@@H]2[C@H](COC[C@@H](O)CN2C(=O)Nc2ccc(Cl)cc2)O1)NCCc1ccncc1 | inactive |
| C[C@H]1CN([C@@H](C)CO)C(=O)c2cccc(NC(=O)NC3CCCCC3)c2O[C@H]1CN(C)C(=O)Nc1ccc(C(F)(F)F)cc1 | inactive |
| C[C@@H]1CN([C@H](C)CO)C(=O)Cc2cc(NC(=O)Nc3ccc4c(c3)OCO4)ccc2O[C@H]1CN(C)S(C)(=O)=O | inactive |

| SMILES | growth inhibition call |
| --- | --- |
| CO[C@@H](CN(C)S(=O)(=O)c1cn(C)cn1)[C@H](C)CN(C(=O)Nc1ccc(C(F)(F)F)cc1)[C@@H](C)CO | active |
| CNC[C@@H]1OCCCC[C@H](C)Oc2ccc(NC(=O)Nc3ccc(C(F)(F)F)cc3)cc2C(=O)N([C@H](C)CO)C[C@H]1C | active |
| Cc1noc(C)c1S(=O)(=O)N(C)C[C@@H]1Oc2ccc(NS(=O)(=O)c3ccc(Cl)cc3)cc2CC(=O)N([C@H](C)CO)C[C@H]1C | inactive |
| COc1ccc(NC(=O)N(C)C[C@@H]2OCCCC[C@H](C)Oc3ccc(NC(=O)c4ccccc4)cc3C(=O)N([C@@H](C)CO)C[C@@H]2C)cc1 | inactive |
| CC(=O)NC[C@H]1CN(c2ccc(N3CCN(C(=O)CO)CC3)c(F)c2)C(=O)O1 | active |
| COc1ccccc1CNC(=O)C[C@H]1CC[C@@H]2[C@H](COC[C@H](O)CN2C(=O)Nc2ccc(Cl)cc2)O1 | inactive |
| C[C@H]1CCCCO[C@H](CN(C)C(=O)CCCN(C)C)[C@@H](C)CN([C@@H](C)CO)C(=O)c2cc(NC(=O)Nc3ccc(C(F)(F)F)cc3)ccc2O1 | inactive |
| O=C(C[C@H]1CC[C@@H]2[C@H](COC[C@@H](O)CN2C(=O)Nc2cccc(F)c2)O1)NCCCN1CCOCC1 | inactive |
| C[C@@H]1CN([C@@H](C)CO)C(=O)Cc2cc(NC(=O)NC3CCCCC3)ccc2O[C@H]1CN(C)S(C)(=O)=O | inactive |
| Cc1cc(CC(=O)O)n(C)c1C(=O)c1ccc(Cl)cc1 | inactive |
| C[C@H]1CN([C@@H](C)CO)C(=O)c2cc(C#CCN(C)C)cnc2O[C@@H]1CN(C)Cc1cccc(C(=O)O)c1 | inactive |
| COC(=O)[C@@H]1CC(=O)O[C@H](C)C/C=C/C=C/[C@H](O)[C@H](C)C[C@H](CC=O)[C@H](O[C@H]2O[C@H](C)[C@@H](O[C@H]3C[C@@](C)(O)[C@@H](OC(=O)CC(C)C)[C@H](C)O3)[C@H](N(C)C)[C@H]2O)[C@H]1OC | active |
| CS(=O)(=O)N1CCn2cc(Cn3cncn3)nc2C1 | inactive |
| COc1cccc2c1C(=O)c1c(O)c3c(c(O)c1C2=O)CC(O)(C(=O)CO)CC3OC1CC(N)C(O)C(C)O1 (centres undefined) [listing 2 of 2 here] | inactive |
| C[C@@H]1CCCCO[C@H](CN(C)C(=O)NC2CCCCC2)[C@H](C)CN([C@@H](C)CO)C(=O)c2cc(NS(=O)(=O)c3ccc(F)cc3)ccc2O1 | inactive |
| CC1c2cccc(O)c2C(=O)C2=C(O)C3(O)C(=O)C(C(N)=O)=C(O)C(N(C)C)C3C(O)C21.Cl (centres undefined) | inactive |
| CC(=O)Oc1ccccc1C(=O)Nc1ccccc1 | inactive |
| C[C@@H]1CN([C@@H](C)CO)C(=O)c2cccc(NC(=O)c3ccc(-c4nccs4)cc3)c2O[C@H]1CN(C)S(=O)(=O)c1cn(C)cn1 | inactive |
| O=C(C[C@H]1C[C@@H]2c3cc(NS(=O)(=O)c4ccc(F)cc4)ccc3O[C@@H]2[C@@H](CO)O1)NCc1ccncc1 | inactive |
| Cc1c(-c2c(-c3ccc(F)o3)sc3ncnc(O[C@H](Cc4ccccc4OCc4ccnn4CC(F)(F)F)C(=O)O)c23)ccc(OCCN2CCN(C)CC2)c1Cl | active |
| CC(C)(C)[S@](=O)N1Cc2cc(C(=O)NCc3ccccc3F)nc(-c3cccc(-c4ccncc4)c3)c2[C@@H]1CCO | inactive |
| COc1ccc(CN(C)C[C@@H]2Oc3ccc(NC(=O)Nc4ccc(C(F)(F)F)cc4)cc3C(=O)N([C@@H](C)CO)C[C@@H]2C)cc1 | inactive |

| SMILES | growth inhibition call |
| --- | --- |
| CCCN(C)C[C@H]1OCCCC[C@H](C)Oc2ccc(NC(=O)CCC(F)(F)F)cc2C(=O)N([C@H](C)CO)C[C@@H]1C | inactive |
| C[C@@H]1CN([C@@H](C)CO)C(=O)c2cc(NC(=O)c3ccncc3)ccc2O[C@@H](C)CCCCO[C@@H]1CN(C)S(=O)(=O)c1cn(C)cn1 | inactive |
| CO[C@@H](CN(C)C(=O)Nc1ccc(C(F)(F)F)cc1)[C@@H](C)CN(Cc1ccccc1Cl)[C@@H](C)CO | inactive |
| Cc1noc(C)c1NC(=O)Nc1ccc2c(c1)C(=O)N([C@H](C)CO)C[C@H](C)[C@@H](CN(C)C(=O)NC1CCCCC1)OCCCC[C@@H](C)O2 | inactive |
| C[N+](C)(C)CCCCCCNC(=O)[C@@H]1C[C@@H]2C(=O)N[C@@H](CCCC[N+](C)(C)C)C(=O)N2[C@@H]1c1ccc(O)cc1 | active |
| CC(=O)OC[C@H]1O[C@@](COC(C)=O)(O[C@H]2O[C@H](COC(C)=O)[C@@H](OC(C)=O)[C@H](OC(C)=O)[C@H]2OC(C)=O)[C@@H](OC(C)=O)[C@@H]1OC(C)=O | inactive |
| O=c1cc(-c2ccccc2O)oc2cc(O)ccc12 | inactive |
| CNC(=O)c1cccc(NC(=S)NC)c1 | inactive |
| COc1cccc2c1C(=O)c1c(O)c3c(c(O)c1C2=O)CC(O)(C(=O)CO)CC3OC1CC(N)C(O)C(C)O1 (centres undefined) [listing 1 of 2 here] | inactive |
| COc1cc(Nc2nc3ccccc3nc2NS(=O)(=O)c2ccc(NC(=O)c3ccc(C)c(OC)c3)cc2)cc(OC)c1 | inactive |
| C[C@H]1CCCCO[C@H](CN(C)CC2CC2)[C@@H](C)CN([C@@H](C)CO)C(=O)c2cc(NC(=O)Nc3ccc(C(F)(F)F)cc3)ccc2O1 | inactive |
| Cc1ccc(NC(=O)c2ccc(CN3CC[C@H](N(C)C)C3)c(C(F)(F)F)c2)cc1Nc1nccc(-c2cncnc2)n1 | inactive |
| C[C@H](CO)N1C[C@H](C)[C@@H](CN(C)CC2CCCCC2)Oc2ccc(NC(=O)Cn3cnnn3)cc2C1=O | inactive |
| NNC(=O)c1ccccc1O | inactive |
| O=C(C[C@H]1CC[C@H]2[C@@H](COC[C@H](O)CN2C(=O)Nc2ccc(Cl)c(Cl)c2)O1)NCc1ccc(Cl)c(Cl)c1 | inactive |
| CO[C@H](CN(C)C(=O)Nc1ccc(C(F)(F)F)cc1)[C@@H](C)CN(Cc1ccccc1Cl)[C@@H](C)CO | inactive |
| CCCCCCCCCCCCCCCC(=O)OC1C(SC)OC(C(NC(=O)C2CC(CCC)CN2C)C(C)Cl)C(O)C1O.Cl (centres undefined) | inactive |
| CCN1CCN(c2cc3c(cc2F)c(=O)c(C(=O)O)cn3C2CC2)CC1 | active |
| CN(C)CCN(Cc1ccccc1)c1ccccn1.O=C(O)CC(O)(CC(=O)O)C(=O)O | inactive |
| Nc1ccc(Oc2ccc3ccccc3c2Cl)c(Cl)c1 | active |
